Rows were chosen to be rich in hits. Some 12% of all compounds tested hit in one or more screens of this group.
BAZ2B inh = qHTS Assay for Inhibitors of BAZ2B; Bromodomain adjacent to zinc finger domain protein 2B (Homo sapiens), Q9UIF8; AlphaScreen BAZ2B-H3K14Ac peptide displacement; Potency, µM (titrated, usually from 114 µM), for the others: at the highest dose activity change, negative = inhibition, hits mostly inhibitors; 360,000 tested, 4.4% active; AID 504333, 2011; note: % is set by controls: 0 for no effect and ±100 for the full control effect; nearly all actives have a fitted effect of over 60% in size
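BAZ2B 50 nM plus b-H3(5-23)K14Ac 50 nM, PBS pH 7.4/0.01% Tween-20, 30 min RT; compound added (max 110 uM), 30 min RT; streptavidin donor/Ni-chelate acceptor beads 10 ug/mL final, 20 min dark; AlphaScreen read.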
Sfp PPTase inh = qHTS Assay for Inhibitors of Bacillus subtilis Sfp phosphopantetheinyl transferase (PPTase) | 4'-phosphopantetheinyl transferase ffp (Bacillus subtilis), Q9F4F7 | Biochemical Sfp PPTase activity, qHTS | Potency, µM, for inactives: largest response in the series, negative = inhibition, hits mostly inhibitors | 310,000 tested, 3.5% active;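 note: the enzyme is Sfp with the accession as filed and its product quenches rhodamine fluorescence; 0% = enzyme reaction without inhibitor and -100% = no enzyme wells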
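With Hepes-Na pH 7.6 buffer containing 10 mM MgCl2, Sfp (15 nM) modified BHQ-2-YbbR (12.5 uM) using rhodamine-CoA (5 uM). Two reads 30 minutes apart at 525/598 nm yielded each well's rate.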
HP1b chromo inh = HTS for Inhibitors of HP1-beta Chromodomain Interactions with Methylated Histone Tails. Chromobox protein homolog 1 (Homo sapiens), P83916. AlphaScreen HP1-beta / biotin-H3K9me3 peptide binding. Potency, µM (doses to about 114 µM), for inactives: at the top dose activity change, negative = inhibition, actives largely listed as inhibitors. 390,000 tested, 0.56% active. AID 540317, 2011; note: nearly all actives have a fitted effect of over 70% in size
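HP1-beta protein (50 nM final) preincubated 30 min at room temperature with biotinylated H3(1-18)K9me3 peptide (50 nM) in PBS pH 7.4, 0.01% Tween-20, then compound added for 30 min. AlphaScreen streptavidin donor/nickel chelate acceptor beads (10 ug/mL final), 30 min dark, luminescence read.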
G9a inh = qHTS Assay for Inhibitors of Histone Lysine Methyltransferase G9a; G9a H3K9 monomethylation, AlphaScreen, 2 h; Potency, µM (doses to about 102 µM), for the others: at the highest dose activity, negative = inhibition, usual class: inhibitors; 350,000 tested, 8.8% active; note: % is set by controls: 0 for no effect and ±100 for the full control effect; nearly all actives have a fitted effect of over 75% in size
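Chemiluminescent proximity detection of H3K9 monomethylation, read after 10 min bead incubation in the dark. Reaction: 20 nM G9a, 500 nM biotin-H3K9 peptide, 20 uM SAM cofactor, 2 h, room temperature, following 15 min enzyme-compound preincubation.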
L3MBTL1 block = qHTS Assay for the Inhibitors of L3MBTL1; 230,000 tested, 0.66% active; AlphaScreen L3MBTL1–H3K9me1 peptide binding; Potency, µM (highest dose often 57.1 µM), without a hit: at the top dose activity, negative = inhibition, hits mostly inhibitors; Lethal(3)malignant brain tumor-like protein 1 (Homo sapiens), Q9Y468; note: % is set by controls: 0 for no effect and ±100 for the full control effect; nearly all actives have a fitted effect of over 60% in size
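Read-out is AlphaScreen signal from streptavidin donor and nickel chelate acceptor beads (10 ug/mL final each) bridging L3MBTL1 (50 nM) and biotinylated K9-monomethylated H3(1-15) peptide (75 nM), after 30 min compound exposure at room temperature.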
JMJD2A Tudor inh = qHTS Assay for Inhibitors of JMJD2A-Tudor Domain | AID 504339, 2011 | 390,000 tested, 4.4% active | AlphaScreen JMJD2A-Tudor / H3K4me3 peptide binding | Potency, µM (highest dose often 114 µM), inactives show at the top dose activity change, negative = inhibition, hits mostly inhibitors | Lysine-specific demethylase 4A (Homo sapiens), O75164; note: % is set by controls: 0 for no effect and ±100 for the full control effect; nearly all actives have a fitted effect of over 50% in size
Target sequence (O75164 whole entry, looked up, the tested form may be a part): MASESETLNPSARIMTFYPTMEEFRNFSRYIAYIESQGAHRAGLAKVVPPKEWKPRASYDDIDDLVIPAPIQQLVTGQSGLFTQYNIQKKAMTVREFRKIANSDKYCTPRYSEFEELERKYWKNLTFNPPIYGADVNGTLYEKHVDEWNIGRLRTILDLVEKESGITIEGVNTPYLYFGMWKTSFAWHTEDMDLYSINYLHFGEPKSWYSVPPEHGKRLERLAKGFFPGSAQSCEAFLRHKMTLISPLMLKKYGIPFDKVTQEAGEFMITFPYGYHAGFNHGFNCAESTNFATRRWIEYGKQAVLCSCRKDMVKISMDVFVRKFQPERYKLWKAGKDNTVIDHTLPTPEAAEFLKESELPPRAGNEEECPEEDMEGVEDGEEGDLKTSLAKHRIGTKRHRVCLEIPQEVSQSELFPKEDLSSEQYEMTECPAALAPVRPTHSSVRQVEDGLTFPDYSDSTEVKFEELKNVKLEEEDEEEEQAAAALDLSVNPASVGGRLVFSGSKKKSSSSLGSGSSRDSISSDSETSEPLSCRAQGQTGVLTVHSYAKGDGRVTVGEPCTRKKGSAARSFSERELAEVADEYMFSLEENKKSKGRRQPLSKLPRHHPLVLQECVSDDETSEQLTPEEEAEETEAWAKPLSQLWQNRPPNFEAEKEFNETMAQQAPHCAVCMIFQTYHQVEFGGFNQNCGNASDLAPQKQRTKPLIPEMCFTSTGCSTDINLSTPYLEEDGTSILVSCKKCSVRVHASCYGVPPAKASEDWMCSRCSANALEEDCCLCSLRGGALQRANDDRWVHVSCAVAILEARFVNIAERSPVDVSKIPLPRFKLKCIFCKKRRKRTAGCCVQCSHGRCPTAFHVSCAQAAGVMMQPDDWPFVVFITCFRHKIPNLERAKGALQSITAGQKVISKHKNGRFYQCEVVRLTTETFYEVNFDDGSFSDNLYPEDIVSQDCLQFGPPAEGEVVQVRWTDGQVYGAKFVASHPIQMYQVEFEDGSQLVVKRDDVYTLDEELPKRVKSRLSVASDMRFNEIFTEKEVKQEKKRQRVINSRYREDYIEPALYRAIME
An asterisk follows results filed as active; u = inconclusive; x = no result shown; [ ] = remark or other dose. Calls come from the whole dose curve; as a rule, active = well fitted curve in the direction sought with a large enough effect; inconclusive = small, poorly fitted or top-dose-only effect, or another doubt; inactive = no such curve, though single readings can be large; an effect the other way counts as inactive or inconclusive. Potency is the fitted concentration of half-maximal effect.

SMILES	BAZ2B inh	Sfp PPTase inh	HP1b chromo inh	G9a inh	L3MBTL1 block	JMJD2A Tudor inh
COc1cccc(Cn2c(CNC(=O)CCc3ccccc3)nc3cccnc32)c1	2.1%	x	14.1%[57 µM]	20.2%[59 µM]	x	-16.8%
CCn1c2ccccc2c2cc(CN3CCN(Cc4ccc(OC)c(OC)c4)CC3)ccc21	44.7µM*	x	u	u	x	4.47µM*
Cc1nc(N)sc1-c1csc(Nc2ccc(Cl)cn2)n1	u	20µM*	u	10µM*	-14.7%	u
CN1CCN(CC(=O)Nc2cc(N(C)C)nc3ccccc23)CC1	u	-13.4%	31.7%	50.1µM*	-3.9%	-16.5%
Cc1ccc(/C=N/NC(=O)Cn2nccc2C)o1	-5.0%	-5.4%	14.0%	18.2%[2.33 µM]	2.6%	-26.1%
CC1Cc2ccccc2N1Cc1nc2cc(Cl)ccc2c(=O)[nH]1 (configuration not stated)	u	-3.8%	2.7%	u	x	u
COc1cccc(CSc2nc3n(n2)C(CC(C)C)C(C(=O)Nc2ccccc2OC)=C(C)N3)c1 (configuration not stated)	-13.0%	x	1.7%	-1.2%[59 µM]	x	-22.3%
COc1ccc(N2C(S)=C(C#N)C(=O)NC23CCCCC3)cc1	u	17.8µM*	29.6%	35.5µM*	4.6%	-13.9%
NC(N)=Nc1ccc(N=C(N)N)cc1	u	9.0%	37.0%	u	4.2%	-6.3%
CSC1=C(C#N)C(c2cccs2)CC(=O)N1C (configuration not stated)	-1.7%	0.9%	x	u	5.3%	x
Cc1[nH]c(C)c(S(=O)(=O)N2CCN(c3ccccc3)CC2)c1C(=O)N1CCCC1	-11.7%	-2.3%	6.0%	44.7µM*	x	-25.2%
C=CCC1NS(=O)(=O)OCC1NC(=O)OCC(Cl)(Cl)Cl (configuration not stated)	0.1%	18.9%	35.9%	19.4%	3.3%	-21.4%
CCOc1ccc(C(=O)CC(Sc2ccc(C)cc2)C(=O)O)cc1 (configuration not stated)	-0.6%	35.5µM*	23.1%	0.3%[12.7 µM]	8.7%	-15.3%
Cc1ccc(CN2CCN(/N=C\C(Br)=C\c3ccccc3)CC2)cc1	u	-24.0%	u	u	-6.7%	44.7µM*
CC(/C=C1\SC(=S)N(C(C(=O)O)c2ccccc2)C1=O)=C\c1ccccc1 (configuration not stated)	u	-11.7%	12.6%	x	-4.3%	u
COc1c(Cl)cc(C(=O)N(Cc2ccc(C)o2)C2CCS(=O)(=O)C2)cc1Cl (configuration not stated)	u	x	-23.5%	-28.3%[59 µM]	x	-29.2%
COc1ccc2cc(CNc3ccc(OC)c(OC)c3)c(=O)n(CC(=O)Nc3ccc(C)cc3)c2c1	-12.7%	x	23.1%	2.82µM*	x	2.4%
CCCCNS(=O)(=O)c1ccc2nc(-c3cccnc3)cc(C(=O)NCCCOC(C)C)c2c1	3.4%	x	12.8%	-5.5%[59 µM]	x	-11.9%
CCOC(=O)c1c(-c2ccc(OC)cc2)csc1NC(=O)CCN1C(=O)c2ccccc2C1=O	-18.1%	50.1µM*	-32.5%	u	-3.4%	-33.1%
Cc1ccc(-n2c3nc(=O)[nH]c(=O)c-3cc3c(C)nn(-c4ccccc4)c32)cc1C	x	x	24.2%	12.1%[59 µM]	x	-9.3%
CCOC(=O)C1CCN(S(=O)(=O)c2ccc3c4c2CC(=O)N4CC(C)S3)CC1 (configuration not stated)	-26.7%	-11.4%	25.0%	35.5µM*	-2.2%	-15.9%
Cc1ccc2nc(Cl)c3cc(C(=O)N(CCN(C)C)Cc4ccco4)sc3c2c1	x	-9.7%	u	50.1µM*	x	44.7µM*
CC(C)c1nc(CNC(=O)CC2C(=O)NCCN2Cc2ccc(F)cc2Cl)cs1 (configuration not stated)	-13.0%	-2.2%	36.1%	x	x	-29.5%
O=C(NC(=S)Nc1cccc2ncccc12)c1cccs1	-32.1%	44.7µM*	26.1%	50.1µM*	-10.8%	-4.4%
COc1ccc(NC(=O)/C(C#N)=C\c2ccc(OCc3ccc(C(=O)O)cc3)c(OC)c2)cc1	u	6.0%	u	u	x	u
